Screens deposited in PubChem BioAssay by several laboratories.
Compounds with a hit are over-represented: about 1% of the library has one in this group of screens.
iPSC survival up = enhancers of human iPSC single-cell survival; hiPSC single-cell survival, ATPlite luminescence; 100% = ROCK inhibitor wells, 0% = DMSO; AID 602274; 360,000 compounds, 0.044% hits; survival enhancement, % at 20 µM; in the data active means survival enhancement above about 18%;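 further: cells exposed to compounds for 16 hours before the ATP read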
V-ATPase pHluor = regulators of yeast V-ATPase proton transport; S. cerevisiae, pHLuorin cytosolic pH fluorescence; response, % at 10 µM; 350,000 compounds, 0.37% hits; in the data active means response mostly above about 7.3%, no sharp cut-off; inactive means mostly below about 5.4%; further: actives read high
CTSL1 counter = counter-screen for PFM18AAP inhibitors: inhibitors of F. hepatica cathepsin L1. recombinant F. hepatica cathepsin L1, Z-Leu-Arg-MCA fluorescence. inhibition, % at 5.96 µM. 300,000 compounds, 0.49% hits. AID 1906;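 active means inhibition above the mean of all tested compounds plus 3 SD, set per screening campaign, cut at about 17% in these data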;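 further: 0% = plate median of test compound wells and 100% = 1 µM Z-Phe-Ala-diazomethylketone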
Yeast superoxide = lowers age-related superoxide in aged yeast cells; S. cerevisiae aged cells, superoxide DHE fluorescence; stronger effect = lower value; superoxide response (% of plate mean), % at 10 µM; 330,000 compounds, 0.18% hits;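 active means superoxide response under a set limit, about three screen SD below normal, cut at about 65% in these data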;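 further: yeast aged for seven days with compound at 30 °C before DHE staining; 100% = average MFI of all compound-treated wells on the plate with controls excluded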
Starred values were filed as active, the others as inactive; x = no result given.

SMILES | iPSC survival up | V-ATPase pHluor | CTSL1 counter | Yeast superoxide
COc1ccccc1NC(=O)CSc1nc(=O)n2cc(C)ccc2n1 | -0.5 | 5.5 | -3.3 | 91.9
O=c1[nH]c(Nc2ccccc2)cc2cc(Br)ccc12 | -0.3 | 1.2 | 61.0* | 122.6
Cc1cccc(N(CC(=O)NC(C)(C)C)C(=O)CCC(=O)Nc2ccccn2)c1 | 0.3 | 0.2 | 17.7* | 102.4
CCCc1cc(Nc2cccc(OC)c2)n2ncnc2n1 | -1.7 | -2.3 | 18.1* | 89.2
O=C(O)/C=C/c1cn(-c2ccccc2)nc1-c1cc2ccccc2oc1=O | -0.6 | -3.4 | 5.2 | 61.2*
O=C(NCc1ccc(C(F)(F)F)cc1)C1CC(c2ccccc2[N+](=O)[O-])=NO1 (stereo not given) | -0.1 | 1.9 | -1.6 | 98.7
Cc1ccn2c(=O)c(C(=O)NCCCN3CCCC3=O)c(O)nc2c1 | -0.2 | 2.5 | 50.0* | 95.0
COc1ccc(CCNC(=O)Oc2ccccc2)cc1OC | 1.0 | -3.1 | 17.7* | 88.9
CN(c1ccccc1)S(=O)(=O)c1ccc(NC(=O)c2ccccc2)cc1 | -1.0 | -2.0 | -6.7 | 99.2
O=c1ncc(F)c[nH]1 | x | x | 2.0 | 95.9
O=C(NCc1ccc(F)cc1)c1cc(C2CCCCN2C(=O)c2ccc(Cl)cc2)on1 (stereo not given) | 5.6 | x | x | x
O=C(/C=C/c1ccco1)NC1CCCC1 | 1.5 | -0.8 | 58.8* | 109.5
CCC(Sc1ccc2nnc(-c3cccnc3)n2n1)C(=O)O (stereo not given) | 23.1* | -0.8 | 1.0 | 113.1
C[C@H](NC(=O)[C@H]1N2C(=O)c3ccccc3C2SC1(C)C)C(=O)N1CCN(C)CC1 (stereo not given in full) | 0.1 | 5.3 | 21.1* | 96.5
O=C(Nc1ccc(N2CCOCC2)cc1)c1cccc(S(=O)(=O)N2CCCCCC2)c1 | -0.2 | -0.2 | -1.6 | 92.8
COc1ccc(OC)c(Nc2nnc(C)c(=O)[nH]2)c1 | x | x | -4.3 | 99.6
C=CCN=C1S/C(=C/c2cccc([N+](=O)[O-])c2)C(=O)N1CC=C | 0.5 | 7.5 | -3.4 | 106.9
COc1cccc(C2c3cc4c(cc3OC(C)(N3CCCC3)C2C)OCO4)c1O (stereo not given) | 0.0 | -3.5 | x | x
COc1ccccc1OCCn1cc(/C=N/NC(N)=S)c2ccccc21 | -0.4 | -2.4 | 95.1* | 107.7
NC(=O)c1ccc(N=C2C(=O)Nc3ccc([N+](=O)[O-])cc32)cc1 | -2.0 | 0.3 | 108.8* | 134.7
O=C1OC(c2ccccc2)Cc2cc(C(=O)N3CCN(c4ccc(F)cc4)CC3)ccc21 (stereo not given) | -0.3 | 1.8 | x | x
COCCN(Cc1ccc(C)c(Br)c1)C(=O)Cn1cnc(S(=O)(=O)N2CCCC2)c1 | -0.3 | 1.5 | 0.1 | 90.9
CN=Cc1nc(-c2ccccc2)oc1O | -0.7 | -0.1 | 6.9 | 110.7
O=c1[nH]c(=O)n(-c2cc(Br)c(O)c(Br)c2)cc1Br | 0.0 | 1.4 | 32.8* | 102.2
Cc1c(C#N)c2n(c1C)CCCC(=O)N2 | 1.4 | -0.8 | x | x
SMILES | iPSC survival up | V-ATPase pHluor | CTSL1 counter | Yeast superoxide
O=C(Nc1ncccc1O)c1c(O)c2ccccc2[nH]c1=O | 0.3 | 2.4 | 4.5 | 76.8
COc1ccc(NC(=O)CN(C)C(=O)/C=C/c2cn(-c3ccccc3)nc2-c2ccc(C)cc2)cc1 | -0.5 | -1.1 | 20.0* | 79.5
COc1ccc(C(=O)Nc2cc(OC)ccc2OC)cc1 | -3.7 | -0.8 | -0.5 | 104.5
COc1ccc(OC)c(Nc2cc3ccccc3c(=O)[nH]2)c1 | 3.4 | -3.3 | 69.8* | 121.5
CCOC(=O)c1cnc(COc2ccc(OC)cc2)[nH]c1=O | -0.2 | -6.2 | -2.0 | 82.8
CCCOc1ccc(Cc2c(Cl)nc(SC)nc2N(C)C)cc1 | 1.1 | -1.9 | 0.4 | 94.0
CCOC1=C2CN(S(=O)(=O)c3ccccc3)[C@H](c3ccccc3)C[C@H]2n2c(=O)n(-c3ccccc3)c(=O)n2C1 | -1.0 | x | x | x
COc1cc(-c2nnn(CC(=O)N3CCOCC3)n2)cc(OC)c1OC | -1.2 | -7.0 | 29.5* | 85.1
O=C1C(Cl)=C(N2CCCC2)C(=O)N1c1ccc(F)cc1 | 0.1 | 4.2 | 29.4* | 106.1
O=C1CCCc2nc3c(cc21)C(O)Oc1ccccc1-3 (stereo not given) | -0.3 | 15.8* | -2.4 | 93.3
CC1CC(C)CN(S(=O)(=O)c2cccc(C(=O)OCCN3CCCC3=O)c2)C1 (stereo not given) | -1.1 | 3.1 | 17.6* | 106.6
CC1=C(C)CC(C(=O)NCc2ccccc2F)C(C(=O)O)C1 (stereo not given) | 0.1 | -1.0 | -1.5 | 97.8
O=C1C=C(c2ccccc2)C[C@H](c2cccs2)[C@H]1n1nnc([N+](=O)[O-])n1 | -2.4 | 1.6 | 33.3* | 101.3
O=C(CN1CCN(c2ccc([N+](=O)[O-])cc2)CC1)Nc1nccs1 | 1.7 | -2.5 | 3.3 | 95.2
Cc1cc(OCc2cc(C(=O)N3CCCCCC3)no2)cc(C)c1Cl | 0.3 | -0.5 | 5.1 | 95.6
COc1ccc2[nH]cc(C(=O)CCl)c2c1 | -0.4 | 3.5 | 74.2* | 95.6
COc1ccc(NS(=O)(=O)c2cccc(C(=O)NNC(=O)c3cncc(Br)c3)c2)cc1 | -0.3 | 3.2 | 4.7 | 98.7
O=C1N=c2ccc(Br)cc2=C1c1sc(=S)n(NS(=O)(=O)c2ccccc2)c1O | -1.1 | -0.9 | 27.8* | 104.2
CCOC(=O)c1c(C)c(C(=O)Nc2cc(OC)ccc2OC)c(C)n1CC | -2.5 | 14.9* | 1.3 | 86.8
CN1CCN(C2=C(Cl)C(=O)N(c3cccc(Cl)c3)C2=O)CC1 | -1.7 | 0.2 | 23.4* | 85.7
CCCCNC(=O)OC(C)CNC(=O)Oc1cccc(C)c1 (stereo not given) | 5.7 | 5.0 | 25.9* | 99.9
Cc1ccc(-c2nnn(CC(=O)Nc3ccc4nn(-c5ccccc5)nc4c3)n2)o1 | -1.5 | 16.2* | 0.4 | 108.6
N#CC(C#N)=C1C=C2C=C(N3CCCCC3)CCC2CC1 (stereo not given) | x | x | 8.2 | 69.7
CCOC(=O)C1=CCC2C(=O)N(CC)C(=O)C12 (stereo not given) | 5.4 | x | x | x
CCc1c(C)nc2ncnn2c1Nc1ccc(C)cc1 | 1.3 | 2.5 | 3.0 | 103.4
SMILES | iPSC survival up | V-ATPase pHluor | CTSL1 counter | Yeast superoxide
CC(=O)C(C(C)=O)C1(O)C(=O)c2ccccc2C1=O | -0.9 | 1.6 | 57.7* | 102.2
CCC1CCCN1Cn1cnc2c([nH]c3ccc(Cl)cc32)c1=O (stereo not given) | -1.2 | 0.3 | 18.7* | 95.7
CCc1ccc(OCCOCC(O)CNC(C)CC)cc1 (stereo not given) | -1.0 | 0.5 | -5.5 | 113.1
CN(Cc1ccccc1)C(=O)CCC1CCN(S(=O)(=O)N(C)C)CC1 | -0.7 | -4.0 | -3.6 | 103.4
NC(=O)CNC(=O)c1ccc(Cl)cc1 | 1.2 | -1.8 | -2.0 | 105.9
CCCCC/C=C\C[C@H](O)/C=C/c1cccc(C[C@H](O)CCCCO)n1 | -3.6 | 3.9 | 40.6* | 96.4
Cc1cc(Cl)ccc1NC(=O)c1ccc2c(c1)OCO2 | 0.2 | 14.7* | -3.3 | 100.7
O=C1C(Cl)=C(N2CCCCCC2)C(=O)N1c1ccc(Cl)cc1 | 1.3 | 0.4 | 10.9 | 102.9
COCCN=C1OC(=O)N2C(=O)C3=C4[C@@H](C[C@H]5C(=O)N(c6ccccc6)C(=O)[C@H]5[C@H]4[C@@]12Cc1ccccc1)[C@H]1C(=O)N(c2ccccc2)C(=O)[C@H]1[C@H]3C | -0.8 | -4.7 | 18.1* | 97.4
